Consider seven sequences from the supplement of paper PMC6555819.

What all share (experiment): PBM binding z-score (relative to random genomic background probes); higher = stronger binding; sequences stand for … in GC…GCGATTGACAGCGTAGAATGAAGG
In experiment [1] the test system is RARb homodimer (NR concentration 270 nM). Summed up: (§1)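 On custom Agilent 4×180K arrays, double-stranded probes with 34-nt variable regions carried direct-repeat seeds, single-nucleotide variants, half-site ablations or random human genomic background. Ligand-free nuclear receptor dimers were applied for 1 h, and binding was read with antibodies against each partner (one per run). Binding z-scores come from regression-normalized fluorescence, with the random background probes as reference.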

Experiment [2] concerns RARg:RXRa (NR concentration 270 nM, RXRa partner concentration 90 nM). In outline: as §1
In experiment [3] the test system is RARg homodimer (NR concentration 270 nM). In outline: as §1
The subject of experiment [4] is RXRa DBDmut IVT, anti-RXR (DBD mutation: RXRa K156A/R161A, NR concentration 90 nM). Summed up:
as §1

The subject of experiment [5] is RXRa homodimer (NR concentration 180 nM). Summed up: as §1
In experiment [6] the test system is THRa:RXRa (NR concentration 90 nM, RXRa partner concentration 90 nM). In outline: as §1
Experiment [7] relates to THRa homodimer (NR concentration 90 nM). Summed up:
as §1

Experiment [8] concerns VDR homodimer (NR concentration 270 nM). In outline:
as §1

TCGAGTAAGTTACGGGGGCATTCAGGGATGAAGA: the PBM binding z-score in experiment [1] came to 1.15; in experiment [2] it was 1.48; in experiment [3], 0.746; in experiment [4] it was 1.48; in experiment [5], 1.4; in experiment [6], 3.54. The PBM binding z-score was 0.682 in experiment [7] and 3.03 in experiment [8].
Regarding CAAACTAGGTCAAAGGTCAAAGACGAGCCAACCA, the PBM binding z-score is 5.19 in experiment [1]; 9.13 in experiment [2]; 7.66 in experiment [3]; 2.8 in experiment [4]; 10.6 in experiment [5]; 4.79 in experiment [6]. For the same sequence, the PBM binding z-score in experiment [7] stood at 1.57; in experiment [8] it was 3.33.
For the sequence ATATGTAGGTTACATCGGGGTCATTCAGGCTATG, the PBM binding z-score was 4.16 in experiment [1]; 5.65 in experiment [2]; 3.14 in experiment [3]; 2.56 in experiment [4]; 6.42 in experiment [5]; 4.32 in experiment [6]. For the same sequence, the PBM binding z-score turned out to be 3.16 in experiment [7] and 6.17 in experiment [8].
ATATGTAGGTTAGGGTTATTCAGAAAGTAGGGAA: the PBM binding z-score in experiment [1] was found to be 1.72; in experiment [2], 1.45; in experiment [3], 1.05; in experiment [4], 1.06; in experiment [5] it was 2.13; in experiment [6] it was 2.45. Also, the PBM binding z-score in experiment [7] was found to be 1.52; in experiment [8] it was 1.23.
Turning to ATATGTAGGTTAGGGTCATTTAGAAAGTAGGGAA, the PBM binding z-score in experiment [1] is 3.38; in experiment [2], 3.86; in experiment [3], 2.8; in experiment [4], 2.29; in experiment [5], 5.07; in experiment [6], 4.06. Also, the results for the PBM binding z-score in experiment [7] and in experiment [8] were 3.22 and 3.84, respectively.
Regarding CGAACTAGGTCCAAGGACAGTGAAAGGCGACGTA, the PBM binding z-score stood at 0.38 in experiment [1]; 0.00598 in experiment [2]; 0.386 in experiment [3]; 0.946 in experiment [4]; 0.00981 in experiment [5]; 1.39 in experiment [6]. For the same sequence, the PBM binding z-score in experiment [7] is 0.672; in experiment [8], -0.041.
With CTATGTAGGTTAAGCGGGTCATTCAGTTTGAAAG, the PBM binding z-score in experiment [1] came out at 2.58; in experiment [2], 2.62; in experiment [3], 1.94; in experiment [4], 1.29; in experiment [5] it was 3.17; in experiment [6], 2.56. The figures for the PBM binding z-score in experiment [7] and in experiment [8] were 0.448 and 3.14, respectively.
